Publication PMC5540273 (PLoS ONE, 2017)

tested on: KIT
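Further: kd values determined as follow-up on hits from a single-replicate KINOMEscan panel screen.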

Structure (SMILES)	Kd
COC(=O)c1c(-c2ccccc2)c2cc(C(=O)O)ccc2c(=O)n1Cc1ccccc1	0.1 µM
O=C(Nc1ccccc1)Nc1cccc(Oc2ccc3nccn3n2)c1	0.00094 µM
CC(C)(C)c1ccc(C(=O)Nc2cn3cc(-c4cccnc4)ccc3n2)cc1	0.32 µM
Cc1ccc(C(=O)Nc2ccc(Nc3ccnc4cc(-c5ccccn5)ccc34)cc2O)cc1.Cl [GW440146]	2.2 µM
Cc1cccc(-c2nc(-c3ccc(S(C)(=O)=O)cc3)sc2-c2ccnc(NCCc3ccccc3)c2)c1	0.12 µM
COC(=O)c1c(-c2ccccc2)c2cc(OC)ccc2c(=O)n1Cc1ccccc1	0.17 µM
CC(=O)Nc1nc2cnc(Nc3cc(NC(=O)c4cccc(CCC#N)c4)ccc3C)nc2s1	> 10 µM
Cn1ccc2ncnc(Oc3ccc(NC(=O)Nc4ccccc4)cc3)c21	0.0006 µM

tested on: LCK

Structure (SMILES)	Kd
Cc1ccccc1-n1cnc2c(N)ncnc21 [SKF-97510]	> 10 µM
Cc1ccc(C(=O)Nc2ccc(Nc3ccnc4cc(-c5ccccn5)ccc34)cc2O)cc1.Cl [GW440146]	0.26 µM
COc1cc2nccc(Nc3ccc(NC(=O)c4ccc(C)cc4)c(O)c3)c2cc1OC.Cl [GW440132]	0.56 µM

tested on: T1, LOK
T1 construct: gene STK10

Structure (SMILES)	Kd
COc1cc2ncn(-c3cc(OCC4CCCO4)c(C(N)=O)s3)c2cc1OC (centres unmarked) [GSK204607]	0.1 µM
Cn1ccc2ncnc(Oc3ccc(Nc4nc5ccccc5[nH]4)cc3)c21	0.2 µM
Cn1ccc2ncnc(Oc3ccc(NC(=O)Nc4ccccc4)cc3)c21	0.28 µM
